The text below walks through data of the antibiotic and cytotoxicity screens of Wong et al. (2023).

The campaign covered roughly 39,000 compounds. About 1,500 (3.8%) were called active. Shown is part of a subset that was picked to be rich in actives.

In this experiment the test system is HSkMC (human skeletal muscle cells). Description: cytotoxicity call (relative viability < 0.9). Particulars: 10 µM.
`NC1CCCCC1N.O=C1[O][Pt][O]C1=O` (stereo not drawn): the cytotoxicity call is “inactive”. In the case of `C[C@H]1CN([C@@H](C)CO)S(=O)(=O)c2ccc(-c3ccc(C(=O)N(C)C)cc3)cc2O[C@@H]1CN(C)C(=O)C1CC1`, the cytotoxicity call was “inactive”. On to `C[C@@H]1CN([C@@H](C)CO)C(=O)c2cc(NS(=O)(=O)c3ccc(F)cc3)ccc2O[C@@H]1CN(C)Cc1ccc(Cl)c(Cl)c1`, for which the cytotoxicity call was “inactive”.

Consider `Cc1ccc(CN)cc1Cl`, for which the cytotoxicity call is “inactive”. In the case of `C=CCNC(=O)[C@@H]1[C@H]2C(=O)O[C@H](c3ccccc3)[C@H](c3ccccc3)N2[C@H](c2ccccc2OCCO)[C@@]12C(=O)Nc1ccc(C#CC3=CCCCC3)cc12`, the cytotoxicity call was “active”. To `NC(=O)CSc1ncn(-c2ccccc2)n1` belongs “inactive”; to `O=C(C[C@H]1CC[C@H]2[C@@H](COC[C@@H](O)CN2S(=O)(=O)c2ccc(Oc3ccccc3)cc2)O1)NCCN1CCCCC1`, “inactive”; to `O=C(N[C@@H](c1ccc(-c2ccccc2)cc1)c1cnccn1)C1CCN(Cc2ccc(Oc3ccccc3)cc2)CC1`, “inactive”. As to `COc1cccc2c1C(=O)c1c(O)c3c(c(O)c1C2=O)C[C@@](O)(C(C)=O)C[C@@H]3O[C@H]1C[C@H](N)[C@H](O)[C@H](C)O1`, the cytotoxicity call is “active”. As for `O=C(C[C@H]1C[C@H]2c3cc(NC(=O)NC4CCCC4)ccc3O[C@H]2[C@H](CO)O1)NCCN1CCCCC1`, the cytotoxicity call is “inactive”. To `C[C@H](CO)N1C[C@H](C)[C@@H](CN(C)Cc2ccc(C(F)(F)F)cc2)OCCCC[C@H](C)Oc2ccc(NS(=O)(=O)c3ccc(Cl)cc3)cc2C1=O` belongs “active”; to `C[C@H](CO)N1C[C@H](C)[C@H](CN(C)Cc2ccc(Oc3ccccc3)cc2)Oc2ccc(NC(=O)Nc3ccc4c(c3)OCO4)cc2C1=O`, “inactive”. As for `N[C@@H]1CC[C@@H](c2ccc(Cl)c(Cl)c2)c2ccccc21`, the cytotoxicity call was “active”. As to `C[C@@H]1CN([C@@H](C)CO)C(=O)c2cc(NC(=O)NC3CCCCC3)ccc2O[C@@H](C)CCCCO[C@H]1CN(C)C(=O)CCC(F)(F)F`, the cytotoxicity call is “inactive”. For the molecule `C[C@@H]1CN([C@@H](C)CO)C(=O)c2cccc(NC(=O)Nc3cccc4ccccc34)c2O[C@@H]1CN(C)Cc1ccc(Cl)c(Cl)c1`, the cytotoxicity call is “inactive”. Regarding `C[C@H](CO)N1C[C@H](C)[C@H](CN(C)Cc2ccc(C(F)(F)F)cc2)Oc2c(NC(=O)Nc3ccccc3)cccc2C1=O`, the cytotoxicity call is “inactive”. Regarding `C[C@@H]1CN([C@@H](C)CO)C(=O)c2cccc(NS(=O)(=O)c3ccc(Cl)cc3)c2O[C@H]1CN(C)Cc1ccc(-c2ccccc2)cc1`, the cytotoxicity call was “inactive”. For the molecule `C[C@@H]1CN([C@H](C)CO)C(=O)c2cccc(NC(=O)c3ccc(-c4nccs4)cc3)c2O[C@@H]1CN(C)C(=O)NC1CCCCC1`, the cytotoxicity call is “inactive”.

`C[C@@H]1CCCCO[C@H](CN(C)S(=O)(=O)c2cn(C)cn2)[C@@H](C)CN([C@@H](C)CO)C(=O)c2cc(NC(=O)Nc3cccc4ccccc34)ccc2O1`: the cytotoxicity call is “inactive”. On to `C[C@@H]1CN([C@@H](C)CO)C(=O)c2cccc(NC(=O)Nc3ccc(F)cc3)c2O[C@H]1CN(C)Cc1ccc(-c2ccccc2)cc1`, for which the cytotoxicity call was “active”.

On to `CN1CCN(S(C)(=O)=O)CC1`, for which the cytotoxicity call was “inactive”. To `COc1ccc(CN(C)C[C@H]2OCCCC[C@H](C)Oc3ccc(NC(=O)Nc4ccc(C(F)(F)F)cc4)cc3C(=O)N([C@@H](C)CO)C[C@@H]2C)cc1` belongs “active”.

Turning to `COc1ccc(CN(C)C[C@@H]2OCCCC[C@H](C)Oc3ccc(NC(=O)NC4CCCCC4)cc3C(=O)N([C@@H](C)CO)C[C@H]2C)cc1`, the cytotoxicity call is “inactive”. For the molecule `Cc1noc(C)c1NC(=O)Nc1ccc2c(c1)C(=O)N([C@H](C)CO)C[C@@H](C)[C@@H](CN(C)Cc1ccc3c(c1)OCO3)OCCCC[C@@H](C)O2`, the cytotoxicity call was “inactive”.

Take `C[C@H](CO)N1C[C@H](C)[C@@H](CN(C)C(=O)Nc2cccc(Cl)c2Cl)OCc2ccccc2-c2c(n(C)c3ccccc23)C1=O`: the cytotoxicity call is “active”. To `C[C@@H]1CCCCO[C@H](CN(C)S(C)(=O)=O)[C@@H](C)CN([C@H](C)CO)C(=O)c2cc(NS(=O)(=O)c3ccc(F)cc3)ccc2O1` belongs “inactive”. With `C[C@H]1CN([C@@H](C)CO)C(=O)CCCn2nncc2CO[C@H]1CN(C)S(=O)(=O)c1ccc(Cl)cc1` the entry was “inactive”; with `C[C@@H]1CN([C@H](C)CO)C(=O)c2c(c3ccccc3n2C)-c2ccccc2CO[C@@H]1CN(C)Cc1cccc(C(F)(F)F)c1`, “inactive”. Take `CC(C)C#Cc1ccc2c(c1)O[C@@H](CN(C)C(=O)Cc1ccccn1)[C@H](C)CN([C@H](C)CO)S2(=O)=O`: the cytotoxicity call was “inactive”. Take `C[C@@H]1CCCCO[C@H](CN(C)C(=O)c2ccncc2)[C@H](C)CN([C@H](C)CO)C(=O)c2cc(NS(=O)(=O)c3ccc(Cl)cc3)ccc2O1`: the cytotoxicity call is “inactive”.

In the case of `NC(=O)NCC#Cc1ccc2c(c1)[C@]1(C(=O)N2)[C@H](C(=O)N2CCN(c3ncccn3)CC2)[C@H]2C(=O)O[C@H](c3ccccc3)[C@H](c3ccccc3)N2[C@@H]1c1ccc(OCCO)cc1`, the cytotoxicity call is “inactive”. For the molecule `COc1ccc2c3c([nH]c2c1)[C@@H](CO)N(C[C@]13CN(CCc2ccccc2)C1)C(=O)CN1CCOCC1`, the cytotoxicity call was “inactive”.

As for `COc1ccc(NC(=O)N(C)C[C@@H]2Oc3ccc(NS(=O)(=O)c4c(C)noc4C)cc3CC(=O)N([C@H](C)CO)C[C@H]2C)cc1`, the cytotoxicity call is “inactive”. Regarding `CC(C)NC(=O)Nc1ccc2c(c1)C(=O)N([C@H](C)CO)C[C@H](C)[C@@H](CN(C)S(=O)(=O)c1ccc(F)cc1)O2`, the cytotoxicity call was “inactive”. On to `C[C@H](CO)N1C[C@H](C)[C@@H](CN(C)C(=O)CN2CCOCC2)Oc2ncc(C#C[C@@H](C)O)cc2C1=O`, for which the cytotoxicity call is “inactive”.

With `CS(=O)(=O)Nc1ccc2c(c1)[C@H]1C[C@H](CC(=O)NCc3ccc(-c4ccccc4)cc3)O[C@H](CO)[C@H]1O2`, the cytotoxicity call was “inactive”. `CCC(CCC(C)C1CCC2C3CC=C4CC(O)CCC4(C)C3CCC12C)C(C)C` (stereo not drawn) [beta-SITOSTEROL ]: the cytotoxicity call is “inactive”. As for `C[C@@H]1CCCCO[C@@H](CN(C)C(=O)C2CCCCC2)[C@H](C)CN([C@@H](C)CO)C(=O)c2cc(NC(=O)Nc3ccc(C(F)(F)F)cc3)ccc2O1`, the cytotoxicity call was “inactive”. Turning to `C[C@@H]1CN([C@@H](C)CO)C(=O)c2cc(C#Cc3ccccn3)cnc2O[C@H]1CN(C)C(=O)CCN1CCCCC1`, the cytotoxicity call is “inactive”. Take `COc1cccc(CNC(=O)c2cc3c(c(-c4cccc(-c5ccc(C#N)cc5)c4)n2)[C@H](CCO)N([S@@](=O)C(C)(C)C)C3)c1`: the cytotoxicity call was “inactive”. To `CC[C@@H](C)N1C(=O)CC[C@H]1C(=O)O` belongs “inactive”; to `C[C@@H]1CCCCO[C@H](CN(C)Cc2ccc(C(=O)O)cc2)[C@H](C)CN([C@@H](C)CO)C(=O)c2cc(NC(=O)Cc3ccccc3)ccc2O1`, “inactive”. To `C[C@H]1CN([C@@H](C)CO)C(=O)c2cccc(NS(=O)(=O)c3ccc(F)cc3)c2O[C@@H]1CN(C)C(=O)Nc1ccc(C(F)(F)F)cc1` belongs “inactive”; to `COc1ccc(CN(C)C[C@@H]2OCCCC[C@H](C)Oc3ccc(NC(=O)Nc4ccc(C(F)(F)F)cc4)cc3C(=O)N([C@@H](C)CO)C[C@@H]2C)cc1`, “active”; to `Cc1cccc(Oc2ccc(NC(=O)C3CCC(C)CC3)cc2)c1` (stereo not drawn), “inactive”. On to `Cc1ccccc1S(=O)(=O)N1C[C@H](O)COC[C@@H]2O[C@@H](CC(=O)NCc3ccccc3Cl)CC[C@H]21`, for which the cytotoxicity call is “inactive”. For the molecule `CC(C)CCC[C@@H](C)[C@H]1CC[C@H]2[C@@H]3C[C@@H](O)[C@@]4(O)C[C@@H](O)CC[C@]4(C)[C@H]3CC[C@]12C` [CHOLESTAN-3beta,5alpha,6beta-TRIOL ], the cytotoxicity call was “active”. As for `O=C1NC[C@@H](c2ccccc2)OC(=O)[C@H](Cc2ccc(F)cc2)CCC=CC[C@@H]1CC(=O)N(CCO)Cc1ccccc1`, the cytotoxicity call is “inactive”. With `C[C@H]1CN([C@@H](C)CO)C(=O)c2cc(NC(=O)Nc3ccc4c(c3)OCO4)ccc2O[C@H]1CN(C)C(=O)Nc1cccc2ccccc12` the entry was “inactive”; with `Cc1ncc(NC(=O)c2cccc(C(F)(F)F)c2)cc1-c1cnc(OC2CCOCC2)c(N2CCOCC2)c1`, “inactive”; with `Oc1c(Cl)cc(Cl)c2cccnc12`, “inactive”. Turning to `CC(C)NC(=O)Nc1cccc2c1O[C@@H](CN(C)C(=O)Nc1ccc3c(c1)OCO3)[C@H](C)CN([C@H](C)CO)C2=O`, the cytotoxicity call is “inactive”.

Turning to `C[C@H](CO)N1C[C@H](C)[C@@H](CN(C)C(=O)c2ccccc2)OCCCC[C@H](C)Oc2ccc(NC(=O)Nc3cccc4ccccc34)cc2C1=O`, the cytotoxicity call was “inactive”. Regarding `C[C@@H]1CN([C@@H](C)CO)C(=O)c2cc(NC(=O)Nc3ccccc3)ccc2O[C@@H](C)CCCCO[C@H]1CN(C)S(=O)(=O)c1cccs1`, the cytotoxicity call was “inactive”. In the case of `NC(=O)c1cn([C@@H]2O[C@H](CO)[C@@H](O)[C@H]2O)c2ncnc(N)c2c1=O`, the cytotoxicity call was “active”.

Turning to `C[C@@H]1CN([C@H](C)CO)C(=O)c2cc(NC(=O)Nc3ccc(C(F)(F)F)cc3)ccc2O[C@@H]1CN(C)Cc1ccc(Oc2ccccc2)cc1`, the cytotoxicity call is “active”. Turning to `CC(C)CCCC(C)C1CCC2C3CC(=O)C4CC(O)CCC4(C)C3CCC12C` (stereo not drawn) [5alpha-CHOLESTAN-3beta-OL-6-ONE ], the cytotoxicity call was “inactive”. For the molecule `C[C@@H]1CN([C@H](C)CO)C(=O)c2cc(NC(=O)Nc3ccc(C(F)(F)F)cc3)ccc2O[C@@H](C)CCCCO[C@@H]1CN(C)C(=O)Cc1ccccc1`, the cytotoxicity call was “active”. As for `COc1ccc(NC(=O)Nc2ccc3c(c2)C(=O)N([C@@H](C)CO)C[C@@H](C)[C@H](CN(C)C(=O)C2CCCCC2)OCCCC[C@H](C)O3)cc1`, the cytotoxicity call is “inactive”.

On to `CC(C)NC(=O)N(C)C[C@H]1OCCCC[C@H](C)Oc2ccc(NS(C)(=O)=O)cc2C(=O)N([C@@H](C)CO)C[C@@H]1C`, for which the cytotoxicity call was “inactive”.

With `C[C@@H]1CN([C@@H](C)CO)C(=O)Cc2cc(NS(=O)(=O)c3cccs3)ccc2O[C@@H]1CN(C)Cc1ccc(-c2ccccc2)cc1`, the cytotoxicity call is “inactive”. With `C[C@H](CO)N1C[C@H](C)[C@H](CN(C)Cc2ccc(C(F)(F)F)cc2)OCCCC[C@H](C)Oc2ccc(NS(C)(=O)=O)cc2C1=O` the entry was “inactive”; with `C[C@@H]1CN([C@H](C)CO)C(=O)c2cc(NS(=O)(=O)c3ccc(Cl)cc3)ccc2O[C@@H]1CN(C)Cc1ccc(Oc2ccccc2)cc1`, “active”; with `C[C@@H]1CN([C@@H](C)CO)C(=O)c2cc(NC(=O)Nc3ccccc3)ccc2O[C@H]1CN(C)Cc1ccc(C(F)(F)F)cc1`, “active”.
